Data from PubChem BioAssay AID1159580 (chemical genetic matrix, 2015).
In all, about 5,500 compounds went through this assay and about 2,000 (36%) were called active. Inconclusive results (about 18%) are left out. Some of the results follow. Unmarked numbers belong to inactive results. No stated cut-off is given here; in the data, active means normalized growth mostly below about 0.91 (no sharp cut-off); inconclusive means no clear call, values can overlap the other calls; inactive means mostly above about 0.92.

Assay: chemical genetic growth profiling, strain panel (AID 1159580);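 further: tested at 20 µM; growth read once vehicle control cultures reached saturation at 30 °C; 1 = growth at the plate median or of vehicle wells; lower values mean less growth of the strain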
Details: S. cerevisiae deletion strains, growth OD
[1] = locus YAL040C, strain CLN3, hits give low values
[2] = locus YCL061C, strain MRC1 (second series), hits give low values
[3] = locus YDR363W, strain ESC2, hits give low values
[4] = locus YER002W, strain NOP16, hits give low values
[5] = locus YGR078C, strain PAC10, hits give low values
[6] = locus YMR307W, strain GAS1, hits give low values
[7] = locus YNL175C, strain NOP13, hits give low values
[8] = locus YNL197C, strain WHI3, hits give low values
[9] = locus YNL224C, strain SQS1, hits give low values
[10] = locus YOR083W, strain WHI5 (second series), hits give low values
[11] = locus YPL241C, strain CIN2, hits give low values

| SMILES | normalized growth (locus YAL013W, strain DEP1, hits give low values) | normalized growth [1] | normalized growth [2] | normalized growth (locus YDR150W, strain NUM1, hits give low values) | normalized growth [3] | normalized growth [4] | normalized growth [5] | normalized growth (locus YGR229C, strain SMI1, hits give low values) | normalized growth [6] | normalized growth [7] | normalized growth [8] | normalized growth [9] | normalized growth [10] | normalized growth (locus YPL055C, strain LGE1, hits give low values) | normalized growth [11] | normalized growth (locus YMR263W, strain SAP30, hits give low values) | normalized growth (locus YNL128W, strain TEP1, hits give low values) | normalized growth (locus YNL322C, strain KRE1, hits give low values) |
| --- | --- | --- | --- | --- | --- | --- | --- | --- | --- | --- | --- | --- | --- | --- | --- | --- | --- | --- |
| CC(C(O)c1ccc(O)cc1)N1CCC(Cc2ccccc2)CC1 (centres undefined) | 0.932 | 1.03 | 0.959 | 0.872 (active) | 0.94 | 1.01 | 1.01 | 0.785 (active) | 0.994 | 0.935 | 1.03 | 1.03 | 1.04 | 0.75 (active) | 0.944 (active) |  |  |  |
| C[C@@H](CN1CCC(Cc2ccccc2)CC1)[C@@H](O)c1ccc(O)cc1 |  | 1.07 | 0.996 |  | 1.01 | 1.01 | 0.996 |  | 1.05 | 0.993 | 0.999 | 1.02 | 1 |  | 0.99 | 1 | 1.03 | 0.979 |
